# Screens deposited in PubChem by National Center for Advancing Translational Sciences (NCATS).
# Tau fluor counter – counter-screen for tau fibril formation inhibitors; Potency, µM (top dose mostly 57.7 µM), for inactives: at the highest dose activity change, negative = decrease; tau K18 P301L Alexa594 fluorescence, heparin fibrillization; actives 0.93% (n = 280,000); AID 1463; also: nearly all actives have a fitted effect of over 55% in size
#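 Human K18 P301L tau (15 uM unlabeled plus 0.24 uM Alexa 594-labeled, final) in 100 mM sodium acetate pH 7 was mixed with compound and 20 uM heparin and incubated 6 hr at 37 C.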
# HPGD inh – HPGD (human) dehydrogenase inhibition. P15428. Potency, µM, without a hit: top-dose activity change, negative = inhibition, most hits filed as inhibitors. purified HPGD, NADH fluorescence kinetic, PGE2 substrate. actives 4.3% (n = 150,000). AID 894; active = well fitted inhibition curve with a large enough effect, not every such curve was filed as active; inconclusive = small, poorly fitted or top-dose-only effect, or another doubt; inactive = no such curve, though single readings can be large or run the other way
# Target sequence (P15428 whole entry, looked up): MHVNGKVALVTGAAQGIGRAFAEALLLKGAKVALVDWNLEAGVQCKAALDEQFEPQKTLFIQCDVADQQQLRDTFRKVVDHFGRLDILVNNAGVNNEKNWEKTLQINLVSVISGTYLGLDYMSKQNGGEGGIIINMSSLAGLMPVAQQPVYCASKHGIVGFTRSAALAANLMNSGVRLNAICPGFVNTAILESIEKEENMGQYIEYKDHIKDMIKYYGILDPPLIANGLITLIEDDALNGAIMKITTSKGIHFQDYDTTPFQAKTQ
#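 20 nM HPGD preincubated 15 min at room temperature with compound in 50 mM Tris-HCl pH 8, 0.01% Tween 20. Started with 1 mM NAD+ and 30 uM prostaglandin E2; NADH fluorescence (360/450 nm) read 5 times over 30-s intervals, last minus first.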
# Tau FP inhib – blocks human tau fibril formation measured by polarization. actives 0.39% (n = 280,000). Potency, µM (highest dose often 57.7 µM), inactives show at the top dose activity, negative = inhibition, hits mostly inhibitors. K18 P301L tau heparin fibrillization, Alexa594 FP, 6 h; also: nearly all actives have a fitted effect of over 55% in size
# Target sequence (P10636 561-689 P618L limits assumed): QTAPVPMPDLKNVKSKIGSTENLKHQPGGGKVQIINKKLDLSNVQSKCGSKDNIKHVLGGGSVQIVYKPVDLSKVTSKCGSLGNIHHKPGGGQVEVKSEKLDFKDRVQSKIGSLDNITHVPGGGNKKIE
#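 Human tau K18 […] P301L fragment, 15 uM unlabeled plus 0.24 uM Alexa 594-labeled tau (final), with compound and 20 uM heparin in 100 mM sodium acetate pH 7; 6 hr at 37 C, then Alexa 594 FP read.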
# Tau ThT inhib – inhibitors of human tau fibril formation, thioflavin T binding. P10636. recombinant tau K18 P301L, heparin-induced fibrillization, ThT fluorescence. Potency, µM (doses to about 57.4 µM), for the others: top-dose activity, negative = inhibition, most hits filed as inhibitors. actives 2.1% (n = 270,000); also: nearly all actives have a fitted effect of over 55% in size
#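 Fibril formation assay: tau K18 P301L at 15 uM with trace Alexa 594 label, heparin inducer 20 uM, pH 7 sodium acetate buffer, 37 C for 6 hr; endpoint ThT signal.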
# ALDH1A1 inh – inhibitors of human aldehyde dehydrogenase 1A1; P00352; Purified ALDH1A1, NADH fluorescence, propionaldehyde substrate; actives 7.3% (n = 220,000); Potency, µM (titrated, usually from 75.3 µM), for the others: at the top dose activity, negative = inhibition, most hits filed as inhibitors; AID 1030; active = well fitted inhibition curve with a large enough effect, not every such curve was filed as active; inconclusive = small, poorly fitted or top-dose-only effect, or another doubt; inactive = no such curve, though single readings can be large or run the other way;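 also: plate controls were no enzyme wells and a reference inhibitor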
# NPSR antagonist – antagonists of human neuropeptide S receptor cAMP signaling | Q6W5P4 | CHO-NPSR cells, cAMP TR-FRET, antagonist mode | Potency, µM (highest dose often 38.3 µM), inactives show at the top dose activity change, negative = inhibition, hits mostly inhibitors | actives 1% (n = 220,000) | AID 1461; also: nearly all actives have a fitted effect of over 50% in size
# Active calls of the source: *; u = inconclusive; x = not tested or not shown; [ ] = another dose, or the depositor's remark. Only some compounds are listed: those with a hit (about 9.5% of all), similar ones and a draw of the others. Unless noted, calls follow the shape of the dose curve; as a rule, active = well fitted curve in the direction sought with a large enough effect; inconclusive = small, poorly fitted or top-dose-only effect, or another doubt; inactive = no such curve, though single readings can be large; an effect the other way counts as inactive or inconclusive. Unless noted, % is scaled to controls: 0 for no effect and ±100 for the full control effect; potency is read from the fitted curve at half-maximal effect.
SMILES,Tau fluor counter,HPGD inh,Tau FP inhib,Tau ThT inhib,ALDH1A1 inh,NPSR antagonist
O=C(C1=C(O)C(=O)N(CCc2ccccc2)C1c1cccnc1)c1ccco1 (stereo not given),5%,-32%,3%,9%,18µM*,u
CN(C)CCCO[C@H]1[C@@H]2OC(C)(C)O[C@@H]2O[C@@H]1[C@H](O)CO,x,3%,x,x,10%[20.9 µM],x
CCc1n[nH]c(=S)n1/N=C/c1cc(OC)cc([N+](=O)[O-])c1O,-28%,x,-16%,5µM*,u,-18%
O=C(Nc1ccc(S(=O)(=O)N(Cc2ccccc2)c2ccccc2)cc1)c1ccc(F)cc1,u,x,10µM*,8%,x,x
c1ccc(CCNc2ccccc2)cc1,-13%,x,14%,-8%,-13%,-7%
CCCc1cc(C(N)=O)c(NC(=O)c2ccoc2C)s1,u,u,-9%,u,18µM*,-11%[46.1 µM]
COC(=O)c1cc(-c2ccc(C)cc2)c2c(=O)n(C)c(=O)n(C)c2n1,1%,x,-3%,6%,x,x
O=C(NNC(=S)NC(=O)c1sc2ccccc2c1Cl)c1ccc(Cl)cc1,-23%,-24%,4%,14µM*,28µM*,-25%
CCC/C=C(\CCC)C(NS(=O)(=O)c1ccc(C(F)(F)F)cc1)c1ccc(-c2ccccc2)cc1 (stereo not given),-5%,-15%,-18%,-6%,22µM*,x
CC(=O)Nc1sc(NC(=O)c2ccc(Cl)cc2)nc1-c1cccs1,-25%,-19%,0%,u,-9%,-22%[46.1 µM]
CC(=O)c1ccc(N2Cc3ccccc3/C2=N\C(=O)Nc2ccccc2)cc1,-8%,-7%,5%,-9%,15%,11%
Cc1ccc(C(=O)c2oc3ccccc3c2NC(=O)COc2ccc(C(C)(C)C)cc2)cc1,-26%,x,u,-15%,x,x
CSC(=Nc1ccccc1)C1=C(O)COC1=O,3%,-2%,9%,-8%,25µM*,-3%[46.1 µM]
CCOC(=O)CC(NC(=O)c1cc2cccc(OC)c2oc1=O)c1cccc([N+](=O)[O-])c1 (stereo not given),-27%,u,2%,-11%,22µM*,-2%
Cc1cccc(NC(=O)CSc2nc(=O)n(Cc3ccccn3)c3c2CCC3)c1C,-3%,x,-9%,-9%,x,x
CC(=O)Nc1cccc(C(=O)/C=C/c2ccc(C)cc2)c1,-12%,-6%,-5%,u,-2%,-2%[46.1 µM]
COc1cc([N+](=O)[O-])ccc1NC(=O)CCCOc1cccc(C)c1C,u,-16%,3%,-23%,14µM*,-26%[46.1 µM]
COc1ccc(-c2nsc(NC(=O)c3cccc(OC)c3)n2)cc1,u,x,u,3%,x,x
CCOC(=O)/C(=N\Nc1ccccc1Cl)N1CCN(c2ccccc2OC)CC1,-9%,x,-4%,u,15%,u
Cc1ccc(C(=O)COC(=O)c2cccc(NC(=O)c3ccc(Cl)cc3Cl)c2)cc1,-15%,x,u,5%,x,x
N#Cc1cccc(-c2cncnc2NCc2ccccc2)c1,x,x,x,x,9%,x
COc1ccc(Oc2ccc(N/C=C3/CCCC3=O)cc2)cc1,-26%,-18%,14%,-20%,u,-3%
Cc1cccc(C(=O)NNC(=O)c2ccc(Br)cc2)c1,7%,x,1%,-3%,9%,5%
CN(c1ccccc1)c1cc(=O)[nH]c(=O)[nH]1,7%,1%,6%,6%,16%,11%
Cc1c(N2C(=O)/C(=C/c3ccccc3)SC2=S)c(=O)n(-c2ccccc2)n1C,-7%,-8%,6%,u,4%,-26%[46.1 µM]
SMILES,Tau fluor counter,HPGD inh,Tau FP inhib,Tau ThT inhib,ALDH1A1 inh,NPSR antagonist
COc1cc(/C=N/NC(=O)c2ccccc2)ccc1O,-2%,x,2%,-16%,-9%,0%
CCOC(=O)C1=C(C)NC(=S)NC1c1ccc(C)s1 (stereo not given),-2%,x,-3%,-5%,2.5µM*,-2%
O=c1c2ccccc2nc2n1CC/C2=C\c1ccccc1[N+](=O)[O-],0%,-11%,u,-1%,10%,-7%[46.1 µM]
CCC(C)C(=O)Nc1nc(C)c(-c2csc(Nc3ccccc3OC)n2)s1 (stereo not given),13µM*[quencher],u,16%,u,u,-22%[46.1 µM]
CN(C)c1ccc(/C=C/c2ccc3ccccc3n2)cc1,u,x,4%,u,x,6%[7.67 µM]
COc1ccc(-c2nn(-c3ccccc3)cc2/C=N/NC(=O)c2ccc(Br)o2)cc1,-28%,u,u,-16%,u,6.3µM*
Cc1ccc(CNC(=O)c2sccc2-n2cccc2)cc1,-16%,13µM*,-1%,-12%,u,-14%[46.1 µM]
Cc1ccc(SCC(=O)Nc2ccc(N3CCN(C)CC3)c(F)c2)c(C)c1,-16%,x,9%,-3%,-8%,-17%
CCSc1nnc(-c2cnn(-c3ccccc3)c2-n2cccc2)n1C,-6%,u,5%,-9%,u,-13%[46.1 µM]
Cc1cccc(C2C3=C(Nc4[nH]n(-c5ccccc5)c(=O)c42)c2ccccc2C3=O)c1 (stereo not given),u,-3%,-3%,16µM*,u,-30%
c1ccc2c(c1)CC/C2=N/Nc1nc2ccccc2[nH]1,u,x,14%,u,-9%,7.9µM*
CNC(CC(=O)c1ccc([N+](=O)[O-])cc1)C(Cl)(Cl)Cl (stereo not given),u,10µM*,2%,u,0.56µM*,u
Cc1ccccc1C(=O)Nc1cccc(-c2ccc3nncn3n2)c1,5%,x,5%,1%,14µM*,-27%
Cc1ccc(S(=O)(=O)Nc2ccc(NC(=O)CN3CCCCC3)cc2)cc1,-7%,2%,3%,-5%,-2%,-8%[46.1 µM]
CCOC(=O)c1c(N2C(=O)C=CC2=O)sc(C)c1C,-10%,2µM*,u,u,0.5µM*,u
COc1ccc(Cn2cccc(NC(=O)Nc3cccc(OC)c3)c2=O)cc1,u,x,4%,x,x,-12%
Cc1ccc(S(=O)(=O)c2c(O)cc(C)c(NS(=O)(=O)c3ccc(Br)cc3)c2C)cc1,u,x,u,3%,x,x
O=c1c(-c2cc(-c3ccccc3)nc3c2COc2ccc(Cl)cc2-3)coc2ccccc12,-11%,x,-8%,-2%,x,x
CC1CCCCN1CC(=O)Nc1ccc(N2CCCCCC2)cc1 (stereo not given),8%,x,6%,9%,20µM*,22%
